Reference: PubChem BioAssay (NCI)
The panel holds about 83,000 compounds, 20% with a hit somewhere; the sample as a whole holds those more often.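 Assay: single dose, 48 h. Readout: percent growth (0 = no net growth; negative = cell death). Active: <10.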 A number with no mark means an inactive call. Calls of active or inactive are those of the source.

Tests used:
Test in all cases: NCI-60 one-dose screen, 48 h (100 = growth as untreated, 0 = no growth, -100 = all killed)
Details in all cases: 10 µM unless noted
[1] = tested on: SR leukemia
[2] = tested on: OVCAR-8 ovarian
[3] = tested on: OVCAR-5 ovarian
[4] = tested on: OVCAR-4 ovarian
[5] = tested on: SK-OV-3 ovarian
[6] = tested on: IGROV1 ovarian
[7] = tested on: OVCAR-3 ovarian
[8] = tested on: HS 578T breast
[9] = tested on: NCI/ADR-RES ovarian
[10] = tested on: T-47D breast
[11] = tested on: MDA-MB-435 melanoma
[12] = tested on: SW-620 colon
[13] = tested on: MCF7 breast
[14] = tested on: HCT-116 colon
[15] = tested on: HCC-2998 colon
[16] = tested on: KM12 colon
[17] = tested on: BT-549 breast

| SMILES | growth [1] | growth [2] | growth [3] | growth [4] | growth [5] | growth [6] | growth [7] | growth [8] | growth [9] | growth [10] | growth [11] | growth [12] | growth [13] | growth [14] | growth [15] | growth [16] | growth [17] |
| --- | --- | --- | --- | --- | --- | --- | --- | --- | --- | --- | --- | --- | --- | --- | --- | --- | --- |
| C=C(C)C1CCC2(C)OC2C1 (configuration not stated) | 116% | 113% | 102% | 94.6% | 116% | 89.5% | 123% | 106% | 99.6% | 117% | 98.2% | 110% | 105% | 109% | 114% | 115% | – |
| C/C=C(\C)C(=O)N[C@H]1[C@@H](OC(C)=O)C[C@]2(C)C3CC[C@@]4(C)C(CC[C@@H]4C(C)N(C)C)C3CCC2[C@H]1O (some centres not stated) | 51% | 78.6% | 96.7% | 15.3% | 93.6% | 66.4% | – | 88.6% | 67.9% | 60.6% | 1.82% (active) | 63.9% | 61.9% | 30.7% | 69.2% | 45.6% | 63.4% |
| CCN(CC)CCNc1nc2ccccc2c2c(=O)c3cc(Cl)ccc3sc12 | -2.52% (active) | 64.4% | 81.6% | 46.5% | 54% | 56.1% | 51.3% | 67.6% | – | 60.4% | 15.6% | 17.2% | 52.3% | 20.5% | 14.2% | 26.5% | 94% |
| O=[N+]([O-])c1ccccc1NCSc1ccc(Cl)cc1 | 65% | 95.5% | 114% | 108% | 109% | 123% | 109% | 99.7% | – | 93.3% | 93.8% | 101% | 91.9% | 83.8% | 84.3% | 79.2% | 69.2% |
| N#Cc1cccc(NC(=O)c2cc(-c3ccc(F)cc3F)ccc2O)c1 | 12.8% | 16.8% | 36.8% | 22.1% | 6.59% (active) | 29% | 1.29% (active) | 16% | 4.93% (active) | 16.1% | 8.27% (active) | 18.8% | 3.66% (active) | 7.36% (active) | 26.5% | 7.89% (active) | – |
| O=c1c2cccc(F)c2sc2c(NCCCNCCO)nc3ccccc3c12 | -16.6% (active) | 32% | 61.8% | 34.9% | 56.2% | 24.2% | 30.1% | 37.8% | 31.5% | 51.8% | 6.93% (active) | -68.1% (active) | 20.2% | 0.842% (active) | -51.7% (active) | 9.05% (active) | – |
| NCCCNc1nc2ccccc2c2c(=O)c3cc(F)cc(F)c3sc12 | -35.8% (active) | 69.7% | 50.9% | -62.3% (active) | 83.6% | 77.9% | – | 76.8% | 84% | 92.7% | -91.2% (active) | -75.6% (active) | 75.5% | 53.2% | 75.3% | 79.1% | 93.4% |
| COc1ccc(NC2=C(Br)C(=O)C(C)=C(C)C2=O)cc1 | 2.06% (active) | -29.7% (active) | 102% | -99.6% (active) | 69.4% | 41.3% | 60.3% | 96.9% | 80.6% | -33.9% (active) | – | 98.9% | 63.5% | – | 99.6% | 94.8% | – |
| Cc1nn(-c2ccccc2)c(-n2ccnc2)c1/C=N/Nc1nc(-c2ccc(Cl)c(Cl)c2)cs1 | 41.2% | 20% | 71.8% | -22.1% (active) | 89.5% | 60.9% | – | 42% | -9.8% (active) | 28.7% | 66.2% | 30.6% | 17.1% | 0.896% (active) | 63.5% | 66.7% | 71.5% |
